From PubChem BioAssay (NCATS)
Inconclusive results are not listed. Entries that show only a call come without a potency. Active and inactive are the calls of the source. Calls follow the shape of the full dose curve.

target: Nucleoprotein (Lymphocytic choriomeningitis virus (strain Armstrong)) (UniProt P09992); assay: qHTS for Inhibitors of the Functional Ribonucleoprotein Complex (vRNP) of Lymphocytic Choriomeningitis Arenaviruses (LCMV): LCMV Primary Screen - GLuc reporter signal (AID 1347086); conditions: LCMV minigenome vRNP cell assay, Gaussia luciferase reporter; series mostly up to 57.5 µM; also: nearly all actives have a fitted effect of over 70% in size
Sequence (P09992 whole entry, looked up): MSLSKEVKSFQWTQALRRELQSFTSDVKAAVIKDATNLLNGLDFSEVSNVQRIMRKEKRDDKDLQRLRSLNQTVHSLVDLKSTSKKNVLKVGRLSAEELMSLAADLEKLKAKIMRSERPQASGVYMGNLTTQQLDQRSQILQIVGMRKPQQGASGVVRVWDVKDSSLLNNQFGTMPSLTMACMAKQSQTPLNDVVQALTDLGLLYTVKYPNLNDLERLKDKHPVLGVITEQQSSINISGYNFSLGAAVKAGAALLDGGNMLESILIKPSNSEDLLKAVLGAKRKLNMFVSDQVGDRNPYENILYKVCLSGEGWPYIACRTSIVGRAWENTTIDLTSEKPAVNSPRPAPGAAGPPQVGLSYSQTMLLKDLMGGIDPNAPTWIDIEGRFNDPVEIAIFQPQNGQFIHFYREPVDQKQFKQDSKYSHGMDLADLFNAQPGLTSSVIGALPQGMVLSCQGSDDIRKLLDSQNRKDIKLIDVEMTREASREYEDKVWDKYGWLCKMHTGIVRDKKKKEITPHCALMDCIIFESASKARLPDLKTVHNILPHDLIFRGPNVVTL

Question: With `CCc1ccc(CCOc2ccc(CC3SC(=O)NC3=O)cc2)nc1` (stereo unspecified) as the compound, how does the Potency read?
Answer: inactive

Question: For `CN1CCN(C2=Nc3ccccc3Oc3ccc(Cl)cc32)CC1`, which Potency is on record?
Answer: inactive

Question: Which Potency does the source give for `Cc1oncc1C(=O)Nc1ccc(C(F)(F)F)cc1` here?
Answer: inactive

Question: With `COc1cc2nc(N3CCN(C(=O)c4ccco4)CC3)nc(N)c2cc1OC` as the compound, how does the Potency read?
Answer: inactive

Question: `COC(=O)N[C@H](C(=O)N[C@@H](Cc1ccccc1)[C@@H](O)CN(Cc1ccc(-c2ccccn2)cc1)NC(=O)[C@@H](NC(=O)OC)C(C)(C)C)C(C)(C)C` was tested. Which Potency did it give?
Answer: inactive

Question: Which Potency does the source give for `CCCCN1C[C@H](O)[C@@H](O)[C@H](O)[C@H]1CO` here?
Answer: inactive

Question: For `CN(C)[C@@H]1C(=O)C(C(N)=O)=C(O)[C@@]2(O)C(=O)C3=C(O)c4c(O)ccc(Cl)c4[C@@H](O)[C@H]3C[C@@H]12`, which Potency is on record?
Answer: inactive

Question: `NC(=O)C(c1ccccc1)(c1ccccc1)[C@@H]1CCN(CCc2ccc3c(c2)CCO3)C1` was tested. Which Potency did it give?
Answer: inactive

Question: `Cc1cccc(Nc2ccccc2C(=O)O)c1C` was tested. Which Potency did it give?
Answer: inactive

Question: With `COC(=O)[C@@H]1CC2=CC(=O)CC[C@]2(C)[C@@]23O[C@@H]2C[C@@]2(C)[C@@H](CC[C@@]24CCC(=O)O4)[C@H]13` as the compound, how does the Potency read?
Answer: inactive

Question: `CS(=O)(=O)OCCCCOS(C)(=O)=O` was tested. Which Potency did it give?
Answer: inactive

Question: Which Potency does the source give for `CC/C(=C(\c1ccccc1)c1ccc(OCCN(C)C)cc1)c1ccccc1` here?
Answer: inactive

Question: `CCC1C(=O)OCC1Cc1cncn1C` (stereo unspecified) was tested. Which Potency did it give?
Answer: inactive

Question: Which Potency does the source give for `OCCN1CCN(CCCN2c3ccccc3Sc3ccc(C(F)(F)F)cc32)CC1` here?
Answer: inactive

Question: How did the Potency turn out when `Cc1cnc(C(=O)NCCc2ccc(S(=O)(=O)NC(=O)NC3CCCCC3)cc2)cn1` was run?
Answer: inactive

Question: With `CC(c1cc2ccccc2s1)N(O)C(N)=O` (stereo unspecified) as the compound, how does the Potency read?
Answer: inactive
